# In PubChem BioAssay (NCATS):
# Results filed as inconclusive are left out. A call without a number means that no potency is given here. Calls of active or inactive are those of the source. Calls come from the whole dose curve; as a rule, active = well fitted inhibition curve with a large enough effect; inconclusive = small, poorly fitted or top-dose-only effect; inactive = flat fitted curve, though single readings scatter.
# System: HACAT
# Test: qHTS assay to identify novel small-molecules to repurpose for Merkel cell carcinoma treatment (AID 1296009); note: nearly all actives have a fitted effect of over 60% in size
# Details: MCC and control cell lines, CellTiter-Glo viability, 72 h; series mostly up to 44.8 µM
# How it was run: (§1)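 Cells were incubated with compound for 72 hr at 37 degree celsius before CellTiter-Glo addition. Luminescence was normalized with no-cell wells as full cytotoxicity and DMSO as baseline.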
# Potency is the fitted concentration of half-maximal effect.
row,Structure (SMILES),Potency
1,OCc1ccc(-c2ccc(-c3ccc(CO)s3)o2)s1,inactive
2,CCCCCCCCCC(=O)N[C@@H](Cc1c[nH]c2ccccc12)C(=O)N[C@H](CC(N)=O)C(=O)N[C@@H](CC(=O)O)C(=O)N[C@@H]1C(=O)NCC(=O)N[C@@H](CCCN)C(=O)N[C@@H](CC(=O)O)C(=O)N[C@H](C)C(=O)N[C@@H](CC(=O)O)C(=O)NCC(=O)N[C@H](CO)C(=O)N[C@@H]([C@@H](C)CC(=O)O)C(=O)N[C@@H](CC(=O)c2ccccc2N)C(=O)O[C@@H]1C,inactive
3,COC(=O)C[C@](O)(CCCC(C)(C)O)C(=O)O[C@@H]1C(OC)=C[C@]23CCCN2CCc2cc4c(cc2[C@H]13)OCO4,inactive
4,CN1CCN(c2cc(C(=O)Nc3ccc4c(c3)-c3c(c(C(N)=O)nn3-c3ccc(F)cc3)CC4)c(Cl)cn2)CC1,inactive
5,O=C(O)[C@H](Cc1c[nH]c2ccccc12)N1C(=O)c2ccccc2C1=O,inactive
6,Cn1cc(-c2ccncc2)c(-c2ccc(OCc3ccc4ccccc4n3)cc2)n1,inactive
7,CC(C)(C)c1cc(NC(=O)Nc2ccc(-c3cn4c(n3)sc3cc(OCCN5CCOCC5)ccc34)cc2)no1,inactive

# System: MCC-13
# Test: as above
# Details: MCC and control cell lines, CellTiter-Glo viability, 72 h; series mostly up to 46 µM
# How it was run: as §1
row,Structure (SMILES),Potency
1,CCCCCCCCCC(=O)N[C@@H](Cc1c[nH]c2ccccc12)C(=O)N[C@H](CC(N)=O)C(=O)N[C@@H](CC(=O)O)C(=O)N[C@@H]1C(=O)NCC(=O)N[C@@H](CCCN)C(=O)N[C@@H](CC(=O)O)C(=O)N[C@H](C)C(=O)N[C@@H](CC(=O)O)C(=O)NCC(=O)N[C@H](CO)C(=O)N[C@@H]([C@@H](C)CC(=O)O)C(=O)N[C@@H](CC(=O)c2ccccc2N)C(=O)O[C@@H]1C,inactive
2,c1cc(-c2cnn3cc(-c4ccc(OCCN5CCCCC5)cc4)cnc23)ccn1,16.6 µM (active)
3,COC(=O)C[C@](O)(CCCC(C)(C)O)C(=O)O[C@@H]1C(OC)=C[C@]23CCCN2CCc2cc4c(cc2[C@H]13)OCO4,inactive
4,CN1CCN(c2cc(C(=O)Nc3ccc4c(c3)-c3c(c(C(N)=O)nn3-c3ccc(F)cc3)CC4)c(Cl)cn2)CC1,inactive
5,Cc1[nH]c2ccccc2c1CCNCc1ccc(C=CC(=O)NO)cc1,0.833 µM (active)
6,Cc1cn2c(-c3cn[nH]c3)cnc2c(Nc2ccc(C(=O)N3CCNCC3)cc2F)n1,inactive
7,O=c1[nH]c(=O)n(C2CCCO2)cc1F (stereo unspecified),inactive
8,O=C(O)C1(Cc2cccc(Nc3nccs3)n2)CCC(Oc2cccc(Cl)c2F)CC1 (stereo unspecified),10.5 µM (active)
9,O=C(O)[C@H](Cc1c[nH]c2ccccc12)N1C(=O)c2ccccc2C1=O,inactive
10,CCN(CC)CCNC(=O)c1ccc2nc(-c3ccccc3)c(-c3ccc(CN4CCC(n5c(=O)[nH]c6ccccc65)CC4)cc3)nc2c1,8.33 µM (active)
11,COc1cc2c(NC3CCN(C(C)C)CC3)nc(C3CCCCC3)nc2cc1OCCCN1CCCC1,inactive
12,CS(=O)(=O)N1CCN(Cc2cc3nc(-c4cccc5[nH]ncc45)nc(N4CCOCC4)c3s2)CC1,inactive
13,Cc1cccc(C=NNc2cc(N3CCOCC3)nc(OCCc3ccccn3)n2)c1,inactive
14,Cn1cc(-c2ccncc2)c(-c2ccc(OCc3ccc4ccccc4n3)cc2)n1,inactive
15,NC(=O)c1cccc2cn(-c3ccc([C@@H]4CCCNC4)cc3)nc12,inactive
16,Nc1ccccc1NC(=O)c1ccc(CNc2nccc(-c3cccnc3)n2)cc1,5.26 µM (active)
17,CC(C)(C)c1cc(NC(=O)Nc2ccc(-c3cn4c(n3)sc3cc(OCCN5CCOCC5)ccc34)cc2)no1,inactive
18,CN1CCC(CNc2ccc3ncc(-c4cccc(OC(F)(F)F)c4)n3n2)CC1,inactive
19,CC(C)c1cc(-c2n[nH]c(=O)n2-c2ccc3c(ccn3C)c2)c(O)cc1O,0.132 µM (active)
20,CC1(C)OC2=C(C(=O)c3ccccc3C2=O)[C@H](NCc2ccccc2)[C@H]1O,10.5 µM (active)

# System: MCC-26
# Test: as above
# Details: MCC and control cell lines, CellTiter-Glo viability, 72 h; series mostly up to 46 µM
# How it was run: as §1
row,Structure (SMILES),Potency
1,COC(=O)[C@]12CCC(C)(C)C[C@@H]1[C@@H]1C(=O)C=C3[C@@]4(C)C=C(C#N)C(=O)C(C)(C)[C@@H]4CC[C@@]3(C)[C@]1(C)CC2,inactive
2,OCc1ccc(-c2ccc(-c3ccc(CO)s3)o2)s1,inactive
3,CCCCCCCCCC(=O)N[C@@H](Cc1c[nH]c2ccccc12)C(=O)N[C@H](CC(N)=O)C(=O)N[C@@H](CC(=O)O)C(=O)N[C@@H]1C(=O)NCC(=O)N[C@@H](CCCN)C(=O)N[C@@H](CC(=O)O)C(=O)N[C@H](C)C(=O)N[C@@H](CC(=O)O)C(=O)NCC(=O)N[C@H](CO)C(=O)N[C@@H]([C@@H](C)CC(=O)O)C(=O)N[C@@H](CC(=O)c2ccccc2N)C(=O)O[C@@H]1C,inactive
4,Nc1ccc(C(=O)c2cc3c(ccc4ccccc43)[nH]2)cc1,inactive
5,CN1CCN(c2cc(C(=O)Nc3ccc4c(c3)-c3c(c(C(N)=O)nn3-c3ccc(F)cc3)CC4)c(Cl)cn2)CC1,inactive
6,Cc1[nH]c2ccccc2c1CCNCc1ccc(C=CC(=O)NO)cc1,0.935 µM (active)
7,CC(C)C[C@H](NC(=O)CNC(=O)c1cc(Cl)ccc1Cl)B(O)O,0.526 µM (active)
8,Cc1cn2c(-c3cn[nH]c3)cnc2c(Nc2ccc(C(=O)N3CCNCC3)cc2F)n1,inactive
9,O=c1[nH]c(=O)n(C2CCCO2)cc1F (stereo unspecified),inactive
10,O=C(O)[C@H](Cc1c[nH]c2ccccc12)N1C(=O)c2ccccc2C1=O,inactive
11,Cc1cccc(C=NNc2cc(N3CCOCC3)nc(OCCc3ccccn3)n2)c1,inactive
12,Cn1cc(-c2ccncc2)c(-c2ccc(OCc3ccc4ccccc4n3)cc2)n1,inactive
13,CC(C)(C)c1cc(NC(=O)Nc2ccc(-c3cn4c(n3)sc3cc(OCCN5CCOCC5)ccc34)cc2)no1,inactive
14,CN1CCC(CNc2ccc3ncc(-c4cccc(OC(F)(F)F)c4)n3n2)CC1,inactive
